In PubChem BioAssay AID1985 (Southern Research Specialized Biocontainment Screening …, 2009) one finds outcome data, which are given here for 28 compounds.

Out of some 2,300 compounds screened, about 1,000 (43%) were called active. How the calls were made is not given here. So high a share suggests a set chosen from earlier hits. Some of the results follow. Entries that show only a call come without a potency. Potency and affinity values are given separately.

The assay in a line: modified counter assay using GFP fluorescence, PhoP regulon inhibitor project, dose response (AID 1985). Conditions: S. Typhi, 4 h; series mostly up to 150 µM.
`COc1cc(CNCCCN2CCOCC2)c(Br)cc1OCC(=O)Nc1ccccc1C`: the compound was classed as inactive. Take `CCc1c(C)nc2cc(-c3cc(OC)cc(OC)c3)nn2c1N1CCCC1`: the compound was called inactive.

Consider `Cc1ccc(C2CC(=O)NC(SCCC(C)C)=C2C#N)cc1` (stereo not drawn), for which the call was inactive. In the case of `COc1ccc2c(c1)c1nc(SCC(C)C)n(CCO)c(=O)c1n2C` it was “inactive”.

For `O=C(NCC1CCCO1)c1cc2ccccc2oc1=O` (stereo not drawn), the call was inactive. For the compound `O=S(=O)(c1ccccc1)c1nc(-c2cccs2)oc1NCC1CCCO1` (stereo not drawn), the compound was classed as inactive. With `O=C(O)c1ccc(CSc2nnnn2C2CCCCC2)cc1`, the compound was called inactive.

As for `Cc1cc(NC(=O)COC(=O)c2cccc(S(=O)(=O)N(C)C3CCCCC3)c2)no1`, the compound was classed as inactive. In the case of `O=C(O)Cn1c(=O)c2c3c(sc2n(Cc2ccccc2F)c1=O)CCCC3` it was “inactive”; in that of `CC1(C)Oc2ccc3ccc(=O)oc3c2/C(=C/NCCN/C=C2\C(=O)C(C)(C)Oc3ccc4ccc(=O)oc4c32)C1=O`, “inactive”. For `Cc1cccc(N(C(=O)CCC(=O)Nc2ccccn2)C(C(=O)NC(C)C)c2ccc(O)cc2)c1` (stereo not drawn), the call was inactive. Then `CCN1CCN(C(=O)c2cc3ccc(OC)cc3[nH]2)CC1`, with “inactive”; and `CN1CCN(C(=O)CSc2ccc(Cl)cc2)CC1`, with “inactive”; and `CCN1CCN(C(=O)Cc2coc3cc(C)cc(C)c23)CC1`, with “inactive”. In the case of `CCN1CCN(C(=O)/C=C/c2cccc(Cl)c2)CC1`, the call was inactive. For `O=C(O)c1cc2cc(F)ccc2[nH]1`, the compound was classed as inactive. As for `COC(=O)C(O)(c1c(C)[nH]n(-c2ccccc2)c1=O)C(F)(F)F` (stereo not drawn), the compound was classed as inactive. With `COc1cccc(C(c2c(C)[nH]n(-c3ccccc3)c2=O)c2c(C)[nH]n(-c3ccccc3)c2=O)c1O`, the call was inactive. In the case of `Cc1c(-n2c(SCC(=O)C(C)(C)C)nc3ccccc3c2=O)c(=O)n(-c2ccccc2)n1C` it was “inactive”; in that of `Cc1nc(SCC(=O)N2c3ccccc3Sc3ccccc32)n[nH]1`, “inactive”; in that of `CC(=O)NCCn1c(SCc2ccccc2C)nc2ccccc2c1=O`, “inactive”.

`CC1(C)Cc2c(sc(NC(=O)COc3ccc(Cl)cc3)c2C(N)=O)C(C)(C)N1`: the compound was classed as inactive. Then `COc1ccccc1NC(=O)CN1CCC(c2nc3ccc(C)cc3[nH]2)CC1`, with “inactive”; and `CCC1Oc2ccc(C)cc2N(CC(=O)NCC2COc3ccccc3O2)C1=O` (stereo not drawn), with “inactive”; and `COc1ccc(C)cc1NC(=O)C1CCN(S(=O)(=O)c2c(C)noc2C)CC1`, with “inactive”. Regarding `COc1ccccc1-n1nc(C(=O)NCc2ccco2)c2ccccc2c1=O`, the result was inactive.

As for `CC1CCN(CCCNC(=O)c2ccc3c(=O)n(Cc4ccc(Cl)cc4)c(=S)[nH]c3c2)CC1`, the call was inactive. `O=C(O)CC12CC3CC(C1)CC(n1ncc(NCC4CCCO4)c(Cl)c1=O)(C3)C2` (stereo not drawn): the result was inactive.
